Screening data deposited in PubChem by National Center for Advancing Translational Sciences (NCATS).
Pf growth 96h – P. falciparum growth inhibition at 96 hour, primary screen for plastid delayed-death inhibitors | P. falciparum luciferase reporter growth, 96 h | Potency, µM (highest dose often 28.7 µM), without a hit: top-dose activity change, negative = inhibition, actives largely listed as inhibitors | 6.9% of 320,000 active; note: potency is the fitted concentration of half-maximal effect; % is set by controls: 0 for no effect and ±100 for the full control effect
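Compounds incubated with erythrocytes infected by luciferase-expressing P. falciparum (2% hematocrit, 0.05% parasitemia final) for 96 hours, 37 C in 5% CO2. Growth inhibition scored as decreased luciferase luminescence.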
CHX counter – counter-screen for Shiga toxin inhibitors: cycloheximide protein synthesis inhibition | cell reporter, cycloheximide protein synthesis inhibition counterscreen | max response, % | 12% of 300,000 active; in the data active = max response mostly above about 13%, no sharp cut-off; inactive = mostly below about 14%; note: read at 38.3 µM for the half of the compounds with a filed dose; 0% is about no effect
Shiga inhibitor – inhibitors of Shiga toxin in Vero cells. Vero cells, Shiga toxin protein synthesis inhibition reporter. inhibition, % at 38.7 µM. 9.2% of 290,000 active; in the data active = inhibition mostly above about 28%, no sharp cut-off; inactive = mostly below about 43%; note: 0% is about no effect
HCMV antiviral – inhibitors of human cytomegalovirus; HFF cells, HCMV-luciferase reporter, 72 h; hits give low values; activity change, negative = inhibition, % at 57.5 µM; 4.5% of 410,000 active; AID 1259415; in the data active = activity change below about -60%; inconclusive = no clear call, values can overlap the other calls; inactive = above about -39%; note: % is set by controls: 0 for no effect and ±100 for the full control effect
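Cell-based, HFFs, 1000 cells/well, 16 h 37C; cpds in DMSO + HCMV-luc, MOI 1 PFU/cell; 72 h 37C; OneGlo luminescence after 5 min RT; norm. to buffer vs Salinomycin 10uM.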
Pf growth 48h – P. falciparum growth inhibition at 48 hours (one generation); 5.9% of 310,000 active; Potency, µM (top dose mostly 28.7 µM), without a hit: at the top dose activity change, negative = inhibition, actives largely listed as inhibitors; P. falciparum luciferase growth in erythrocytes, 48 h; AID 504832; note: potency is the fitted concentration of half-maximal effect; % is set by controls: 0 for no effect and ±100 for the full control effect
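A one-generation exposure of luciferase-tagged malaria parasites in RPMI 1640/Albumax erythrocyte culture, 37 C and 5% CO2. Inhibition is inferred from decreased luminescence after adding detection reagent.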
HCV inh – blocks hepatitis C virus. Huh7.5.1 HCVcc-Cre infection, luciferase reporter, 44 h. 3.4% of 340,000 active. AID 651820. Potency, µM (highest dose often 41.8 µM), without a hit: at the highest dose activity change, negative = inhibition, actives largely listed as inhibitors; note: potency is the fitted concentration of half-maximal effect; % is set by controls: 0 for no effect and ±100 for the full control effect
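Antiviral activity was scored by luciferase reporter output from cells infected with HCVcc-Cre (~0.5 moi) in presence of compound, 44 h infection period, cells seeded 1,000/well 4 h prior.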
* = called active by the depositor; i = inactive; ? = inconclusive; / = not tested or not shown. An excerpt weighted towards active compounds, which were near 21% of everything screened. Unless noted, calls come from the whole dose curve; as a rule, active = well fitted inhibition curve with a large enough effect; inconclusive = small, poorly fitted or top-dose-only effect, or another doubt; inactive = no such curve, though single readings can be large or run the other way.

SMILES	Pf growth 96h	CHX counter	Shiga inhibitor	HCMV antiviral	Pf growth 48h	HCV inh
COc1ccc(/C=C/C(=O)NCCCN2CCCC2)cc1	5%	-4	20	-103*	7%	-8%
CN(c1ccccc1)S(=O)(=O)c1ccc(Cl)c(C(=O)NC2=NCCS2)c1	?	-3	-3	-101*	?	?
NC(=O)CSc1nnc(-c2cccc(S(=O)(=O)N3CCOCC3)c2)n1C1CCCCCC1	?	-5	-15	-19	/	-10%
CS(=O)(=O)N1CCN(C(=O)C(Sc2ccccc2)c2ccccc2)CC1 (stereo not drawn)	/	-2	-17	-37	3%	-5%
Cc1cc(C)n(-c2nc(-c3cccc(Cl)c3)cs2)n1	-23%	23*	35	152	/	?
CCCCCCOC(=O)Nc1ccc(S(=O)(=O)Nc2cccc([N+](=O)[O-])c2)cc1	-15%	7	-10	5	-1%	9%
COc1ccc(OC)c(NC(=O)Cc2c(C)n(C(=O)c3ccc(Cl)cc3)c3ccc(OC)cc23)c1	/	/	/	-71*	/	/
COc1ccc(OCCN(C)C(=O)c2cccc(S(=O)(=O)N(C)c3ccccc3)c2)cc1	?	/	/	-15	?	14µM*
CSc1ccccc1NC(=O)COc1ccc(Cl)cc1C	6%	40*	48*	-1	-9%	?
Cc1nnc(NC(=O)c2cc(-c3ccncc3)nc3c(C)cccc23)s1	-8%	36*	32*	9	?	-23%
CCOC(=O)CCCCCC(=O)Nc1ccc2c(c1)C(=O)N([C@@H](C)CO)C[C@H](C)[C@H](CN(C)C(=O)c1ccccc1)OCCCC[C@H](C)O2	/	/	/	-20	/	/
O=C(NC1CCN(c2ncccn2)CC1)c1ccccc1Cl	10µM*	4	1	22	-10%	9%
O=c1c2ccccc2c(C=Nc2cccc(O)c2)c(O)n1-c1ccc2c(c1)OCO2	?	-4	2	-86*	?	-23%
CC(C)Oc1ccc(-c2cc(C(=O)NCCN3CCOCC3)c3ccccc3n2)cc1	31%	30*	61	95	2.3µM*	10µM*
CCCN1C(=O)c2[nH]nc(-c3cccc(OC)c3)c2C1c1ccccn1 (stereo not drawn)	/	/	/	120	/	/
COc1ccccc1CNc1ccc(CNc2ncn[nH]2)cc1	?	-1	5	36	-17%	3%
Cc1cccc(C)c1OCC(=O)N1CCc2ccccc2C1	7.4µM*	-2	/	-19	?	-20%
COc1ccc(-c2cn3ccc4ccccc4c3n2)cc1	150%	37*	64*	218	i	?
Cc1c(C(=O)NCc2ccc3c(c2)OCO3)oc2ccc(S(=O)(=O)N3CCCCCC3)cc12	?	-3	-12	-32	13µM*	?
CC(C)N(CC(=O)Nc1ccc(Cl)cc1C(F)(F)F)C(=O)CCl	-8%	21*	21	-99*	4%	4µM*
S=C(NC1CCCC1)N1CCN(C/C=C/c2ccccc2)CC1	-85%	1	-8	-64*	1%	10µM*
COC(=O)C1=CN(c2ccc(N3CCOCC3)cc2)C(N)=C(C#N)C1c1cccc(OC)c1OC (stereo not drawn)	/	/	/	1	/	/
COc1ccc(C(OCC(O)CNC(C)c2ccccc2)c2ccc(OC)cc2)cc1 (stereo not drawn)	?	-4	7	-22	10µM*	-26%
CCCc1nnc(NC(=O)Nc2ccccc2OC)s1	26%	13	9	50	68%	-2%
O=C(COCc1cc(-c2ccco2)on1)Nc1cccc(Cl)c1Cl	/	/	/	0	/	/
SMILES	Pf growth 96h	CHX counter	Shiga inhibitor	HCMV antiviral	Pf growth 48h	HCV inh
Cc1nc2ccc(C(=O)Nc3ccc4nc[nH]c4c3)cc2[nH]1	-10%	5	-8	-5	26%	23%
CCOC(=O)C(CNc1ccc(O)cc1)NC(=O)c1ccccc1 (stereo not drawn)	/	/	/	-5	/	/
CC(c1ccccc1)N(NC(=O)C(O)(c1ccccc1)c1ccccc1)C(=O)c1ccccc1 (stereo not drawn)	?	5	-13	-74*	?	?
CCOc1ccccc1-c1cc(C(=O)N/N=C/c2cccnc2)c2ccccc2n1	/	/	/	-6	/	-18%
CCC1CCCCN1CCCNC(=O)c1c(C)oc2ncn(CC(C)C)c(=O)c12 (stereo not drawn)	/	/	/	2	/	/
COc1cc(/C=C/[N+](=O)[O-])ccc1O	?	-8	-27	-104*	?	8%
c1cn2cc(CN3CCOCC3)nc2s1	?	-6	-17	-12	-4%	17%
O=C(Cc1ccccc1)NS(=O)(=O)c1ccc(N=NN2CCOCC2)cc1	14%	-3	17	-31	6%	-15%
CC(=O)Oc1ccccc1/C=C/c1nc2ccccc2c(=O)o1	35%	4	-6	-10	1.5µM*	7%
CCC(=O)N1CCc2cc(Br)cc(S(=O)(=O)NCc3ccco3)c21	?	35*	106*	/	?	0%
c1ccc(Nc2nc(NCC3CCCO3)c3ccccc3n2)cc1 (stereo not drawn)	9%	9	13	?	?	7.1µM*
CCCC(CCC)C(=O)Nc1cccc(-c2cn3c(n2)SCC3)c1	?	-2	2	0	?	13%
CC1=C(C(=O)Nc2cccnc2)C(c2ccc(C)cc2)n2nc(SCc3ccccc3F)nc2N1 (stereo not drawn)	/	/	/	7	/	/
C=C(C)CC(Nc1ccc(OC)cc1)c1ccco1 (stereo not drawn)	41%	6	41	-25	-5%	18%
O=C(Nc1cc(C(F)(F)F)ccc1Cl)C1CCN(c2nnc(-n3cccc3)s2)CC1	11%	-3	3	0	8.3µM*	-21%
CCCNC(=O)c1c(C)cc(=O)oc1C	6.6µM*	-3	-7	-27	33%	7%
CCOC(=O)c1ccc(Nc2cnc3ccccc3n2)cc1	48%	47*	78*	85	76%	16%
COc1cc(OC)c(C(=O)OCC(=O)N2CCN(S(=O)(=O)c3ccc(C)cc3C)CC2)cc1OC	/	/	/	-11	/	0%
Cc1nc2cc(-c3cccc(F)c3)nn2c(C)c1CCC(=O)NCCc1ccccc1	/	/	/	-38	/	/
COC(=O)N/N=C(\CCC(=O)O)c1cccs1	2%	15*	14	15	15%	3%
